D2 PAM-1: Beta-Arrestin HTS for Positive Allosteric Modulators of the Human D2 Dopamine Receptor: Potentiators | potentiation, % (concentration not given with the values) | 0.23% of 360,000 active | D(2) dopamine receptor (Homo sapiens), P14416 | AID 624464, 2012 | DiscoveRx D2 beta-arrestin cells, luminescence, 90 min; 100% = 57 uM dopamine signal; in the data active means potentiation above about 50%; inconclusive means mostly about 30% to 49%
Target sequence (P14416 whole entry, looked up): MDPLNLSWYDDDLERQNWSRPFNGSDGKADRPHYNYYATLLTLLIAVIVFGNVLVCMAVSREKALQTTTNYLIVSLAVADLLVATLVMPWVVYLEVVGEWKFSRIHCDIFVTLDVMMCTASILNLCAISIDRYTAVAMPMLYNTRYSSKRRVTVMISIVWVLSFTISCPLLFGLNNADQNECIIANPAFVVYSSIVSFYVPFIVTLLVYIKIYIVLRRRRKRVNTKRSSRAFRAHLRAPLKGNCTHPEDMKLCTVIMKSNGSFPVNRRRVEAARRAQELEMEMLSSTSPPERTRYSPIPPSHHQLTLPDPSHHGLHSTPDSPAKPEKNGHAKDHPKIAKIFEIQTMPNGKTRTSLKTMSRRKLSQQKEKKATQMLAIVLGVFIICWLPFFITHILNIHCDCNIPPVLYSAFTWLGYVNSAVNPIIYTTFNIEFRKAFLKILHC
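PathHunter beta-arrestin assay in DiscoveRx D2 cells. Compounds were added with an EC20 of dopamine (50 nM final) for 90 min at 37 deg C. Luminescence was read 1 h after detection reagent, with 57 uM dopamine as the EC100 control.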
D2 PAM-2: HTS Assay for Positive Allosteric Modulators of the Human D2 Dopamine Receptor: Primary Screen for Potentiators. HEK293 T-REx D2, calcium flux, EC20 dopamine potentiation. potentiation, % at 10 µM. 0.34% of 340,000 active. AID 485347, 2010;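 active means potentiation over 3 SD above the plate norm, cut at about 30% in these data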; further: 0% is about no effect
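Tetracycline-induced HEK293 T-REx cells force-coupled to calcium signalling expressed D2; compounds were pin-added after a 10 s baseline, read kinetically 180 s, then an EC20 dopamine challenge followed with a further 180 s calcium read.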
D2 ag-1: Beta-Arrestin HTS for Positive Allosteric Modulators of the Human D2 Dopamine Receptor: Agonists; D(2) dopamine receptor (Homo sapiens), P14416; DiscoveRx PathHunter D2 beta-arrestin, luminescence, 90 min; 100% = 57 uM dopamine signal; activation, % (test concentration not listed); 0.084% of 360,000 active; AID 624465, 2012; in the data active means activation above about 40%; inconclusive means between about 15% and that limit
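DiscoveRx PathHunter D2 beta-arrestin cells (2,100/well) attached overnight, then compound-stimulated 90 min at 37 C in HBSS/10 mM HEPES/0.1% Tween-20 buffer; beta-galactosidase complementation read by luminescence after 1 h at ambient temperature. Dopamine 57 uM final (EC100) as control.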
D2 ag-2: HTS Assay for Allosteric Agonists of the Human D2 Dopamine Receptor: Primary Screen for Agonists. activation, % at 2 µM. 0.53% of 340,000 active. AID 485358, 2010. HEK293 T-REx D2 cells, calcium flux agonist mode. D(2) dopamine receptor (Homo sapiens), P14416;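 active means activation over 3 SD above normal in the single-dose calcium agonist read, cut at about 30% in these data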; further: 0% is about no effect
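HEK293 Trex D2 cells, tetracycline-induced, o/n 30 C 5% CO2; no-wash Ca dye, RT 30–90 min; 10-cycle baseline, 23 nl cpd added, kinetic Ca read 180 s; agonist hits = positive Ca response.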
D2 antagonist: HTS Assay for Allosteric Antagonists of the Human D2 Dopamine Receptor: Primary Screen for Antagonists | D(2) dopamine receptor (Homo sapiens), P14416 | HEK293 TREx D2 cells, calcium flux, dopamine EC80 | inhibition, % at 10 µM | 2% of 340,000 active | AID 485344, 2010; in the data active means inhibition above about 30%; inactive means below that, where a call was filed; further: 0% is about no effect
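Antagonism is scored as inhibition of an EC80 dopamine-evoked calcium signal in a force-coupled, tetracycline-inducible HEK293 T-REx D2 line, with compound present 180 s before agonist.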
Numbers without * were called inactive. The list is not random: actives were taken first. Their share in the collection is about 2.4%.

What do the screens show for `O=C(CSc1nc(-c2ccccc2)no1)N1CCCCC1`?
D2 PAM-2: -3; D2 ag-2: 0

What do the screens show for `Cn1c(=O)c([N+](=O)[O-])c(NCCc2ccccc2)c2ccccc21`?
D2 PAM-1: -17; D2 PAM-2: -13; D2 ag-1: -6; D2 ag-2: -1; D2 antagonist: 38*

Results for CC(C)C(NC(=O)c1ccccc1)C(=O)NCC(c1ccccc1)N(C)C (stereo not drawn) ?
D2 PAM-1: -11; D2 ag-1: -1

How did CC(=O)N(C)c1ccc(OCC(O)Cn2c(C)nc3ccccc32)cc1 (stereo not drawn) do in these assays?
D2 PAM-1: -7; D2 PAM-2: 31*; D2 ag-1: -5; D2 ag-2: 0; D2 antagonist: 22

How did O=C(NCCCN1CCN(c2ccc(F)cc2)CC1)C1CCCN(c2ncnc3c2nc2n3CCCCC2)C1 (stereo not drawn) do in these assays?
D2 PAM-1: -17; D2 PAM-2: -5; D2 ag-1: -1; D2 ag-2: 0; D2 antagonist: 26

What do the screens show for `C/C(CC(=O)Nc1ccccn1)=N\NC(=O)c1ccccc1O`?
D2 PAM-1: -13; D2 PAM-2: 3; D2 ag-1: -6; D2 ag-2: 3; D2 antagonist: 47*

What do the screens show for `COc1ccc(C(=O)Nc2ccc([N+](=O)[O-])cn2)cc1OC`?
D2 PAM-1: -27; D2 PAM-2: -20; D2 ag-1: 0; D2 ag-2: 0; D2 antagonist: 17

Results for CCCCNC(=O)c1sc(=S)n2c1[nH]c(=O)c1ccccc12 ?
D2 PAM-1: -19; D2 PAM-2: -1; D2 ag-1: -7; D2 ag-2: 8; D2 antagonist: 33*

What do the screens show for `COc1ccc(-c2oc3ncnc(NCCCN(C)C)c3c2-c2ccc(OC)cc2)cc1`?
D2 PAM-1: -15; D2 PAM-2: -22; D2 ag-1: -3; D2 ag-2: -2; D2 antagonist: 54*

How did CCc1ccccc1NC(=O)/C(C#N)=C\c1ccc(Sc2ccccc2)o1 do in these assays?
D2 PAM-1: -3; D2 PAM-2: 40*; D2 ag-1: -1; D2 ag-2: 0; D2 antagonist: -6

How did COc1ccc(CCNC(=O)COC(=O)c2cccs2)cc1 do in these assays?
D2 PAM-1: -8; D2 PAM-2: -2; D2 ag-1: -1; D2 ag-2: -1; D2 antagonist: 37*

What do the screens show for `CCc1cc2ccc(OC)cc2nc1SCC(=O)NNC(C)=O`?
D2 PAM-1: -4; D2 PAM-2: -2; D2 ag-1: -6; D2 ag-2: -3; D2 antagonist: 57*

Results for CCn1c(=O)c2cc(C(=O)NCCCN3CCN(c4ccc(F)cc4)CC3)sc2c2ccccc21 ?
D2 PAM-2: -21; D2 ag-2: 6

What do the screens show for `CCOc1ccc(NC(=O)CN2CCN(CC(=O)Nc3ccc(OC)cc3OC)CC2)cc1`?
D2 PAM-1: 7; D2 PAM-2: 8; D2 ag-1: 6; D2 ag-2: 0; D2 antagonist: 32*

What do the screens show for `COc1cc(NC(=O)C2CCC(CNc3c(N4CCCCC4)c(=O)c3=O)CC2)cc(OC)c1` (stereo not drawn)?
D2 PAM-1: -1; D2 PAM-2: 4; D2 ag-1: 5

Results for CC1(C)CSC(=NCc2ccccc2)N1C(=O)c1cccc([N+](=O)[O-])c1 ?
D2 PAM-1: -1; D2 PAM-2: -24; D2 ag-1: -7; D2 ag-2: 83*; D2 antagonist: 54*

What do the screens show for `CCCc1nnc(SCC(=O)N(CC)CC)n1CC1CCCO1` (stereo not drawn)?
D2 PAM-1: 0; D2 PAM-2: 0; D2 ag-1: 1; D2 ag-2: 0; D2 antagonist: -8

Results for CC(=O)c1cccc(NC(=O)c2ccc(-c3ccccc3[N+](=O)[O-])o2)c1 ?
D2 PAM-1: -21; D2 PAM-2: -16; D2 ag-1: 0; D2 ag-2: 0; D2 antagonist: 33*

How did CC(NC(=O)c1cccc(S(=O)(=O)N(C)C)c1)C1CC2CCC1C2 (stereo not drawn) do in these assays?
D2 PAM-1: -8; D2 PAM-2: 3; D2 ag-1: -2; D2 ag-2: -2; D2 antagonist: -13

What do the screens show for `Cc1nc(Cl)sc1C(=O)Nc1ccccc1`?
D2 PAM-1: 5; D2 PAM-2: -2; D2 ag-1: -9; D2 ag-2: 0; D2 antagonist: -1

What do the screens show for `COc1ccc(C(=O)Nc2nnc(Cc3ccc(OC)c(OC)c3)s2)c(OC)c1`?
D2 PAM-1: 1; D2 PAM-2: 1; D2 ag-1: 5; D2 ag-2: 0; D2 antagonist: -2

What do the screens show for `COc1cc(OC)c2ccc(=O)oc2c1C(CCN1CCCC(C)C1)c1ccc2c(c1)OCO2` (stereo not drawn)?
D2 PAM-1: -22; D2 PAM-2: -18; D2 ag-1: -2; D2 ag-2: -1; D2 antagonist: 83*

How did COC(=O)c1ccc(NC(=O)c2c(NCc3ccc(OC)c(OC)c3)sc3c2CCCC3)cc1 do in these assays?
D2 ag-2: 0

Results for CCCC12CN3CCN(CC(C3)/C1=N\NC(=O)Nc1ccccc1)C2 ?
D2 PAM-1: 0; D2 PAM-2: 1; D2 ag-1: 2; D2 ag-2: 1; D2 antagonist: 54*

Results for Cc1ccc(Cl)cc1NS(=O)(=O)c1ccc2oc(=O)c3ncn(C)c3c2c1 ?
D2 PAM-2: 5

What do the screens show for `COc1ccc(CC(=O)NNC(=O)c2ccc(NC(C)=O)cc2)cc1`?
D2 PAM-1: 2; D2 PAM-2: 10; D2 ag-1: -4; D2 ag-2: 1; D2 antagonist: 6

What do the screens show for `O=C(CSc1nc(O)c(C2CCCCC2)c(=O)[nH]1)N1CCOCC1`?
D2 PAM-1: -10; D2 PAM-2: -12; D2 ag-1: -2; D2 ag-2: 0; D2 antagonist: 43*

Results for CCc1cc(C(=O)OC)c(NC(=O)CC2SC(=NC)N(C)C2=O)s1 (stereo not drawn) ?
D2 PAM-1: 4; D2 PAM-2: -6; D2 ag-1: 2; D2 ag-2: 0; D2 antagonist: 63*

How did C=CCC(C#N)(c1ccc(OC)c(OC)c1)c1cnccn1 (stereo not drawn) do in these assays?
D2 PAM-1: -9; D2 PAM-2: 5; D2 ag-1: -4; D2 ag-2: 0; D2 antagonist: 6

What do the screens show for `O=c1oc(-c2ccccc2Cl)nc2ccsc12`?
D2 PAM-1: -13; D2 PAM-2: 13; D2 ag-1: -10; D2 ag-2: 1; D2 antagonist: 31*

Source: PubChem
